Compounds with a hit are over-represented: about 3.9% of the library has one in this group of screens.
FBA Mtb inh = inhibits M. tuberculosis FBA enzyme; P9WQA3; purified M. tuberculosis FBA, fluorescence read-out; inhibition, % at 1 µM; actives 2.3% (n = 360,000); AID 588726; in the data active = inhibition above about 27%
BH1578 lux ind = induces V. cholerae light production without autoinducers; V. cholerae BH1578 lux reporter, luminescence, 6 h; activation, % at 18.7 µM; actives 0.16% (n = 350,000); AID 588436; in the data active = activation mostly above about 9.7%, no sharp cut-off
SARS 3CLpro inh = SARS-CoV 3CLpro protease inhibition; inhibition, % at 6 µM; AID 1706; actives 0.14% (n = 290,000); recombinant SARS-CoV 3CLpro, quenched FRET peptide cleavage; P0C6X7; in the data active = inhibition above about 12%
GDH-TPI inh = GDH-TPI coupled enzyme inhibition counter-screen; GDH-TPI coupled enzyme counterscreen, NADH absorbance; inhibition, % at 4.8 µM; actives 1.2% (n = 360,000); in the data active = inhibition above about 30%
PrPC surface inh = reduces human prion protein on the cell surface | P04156 | cell surface PrPC, TR-FRET read-out | inhibition, % at 13.8 µM | actives 0.43% (n = 370,000) | AID 720596; in the data active = inhibition above about 24%
PrPC confirm = cell surface PrPC inhibition, TR-FRET confirmation; shares compounds with PrPC surface inh; cell surface PrPC level; inhibition, % at 13.8 µM; actives 65% (n = 1,500); in the data active = inhibition above about 25%
LD9 cytotox = counter-screen for PrPc inhibitors: cytotoxicity in LD9 cells | shares compounds with PrPC surface inh | luminescence viability | inhibition, % at 13.8 µM | actives 29% (n = 1,500); in the data active = inhibition above about 9.5%
Hits are given with their value; – = inactive; · = not tested or not shown.

SMILES	FBA Mtb inh	BH1578 lux ind	SARS 3CLpro inh	GDH-TPI inh	PrPC surface inh	PrPC confirm	LD9 cytotox
CCCCc1c(Cc2cccc(F)c2)ncn1CCc1ccccc1OC	·	·	·	·	27	–	17
CC(=O)Nc1ccc(-c2ccnc3c2CC(C)(C(=O)Nc2ccc(Cl)c(C(F)(F)F)c2)O3)cc1 (centres undefined)	–	–	·	–	–	·	·
CC(C)Oc1ccc(/C(O)=C2/C(=O)C(=O)N(CCN3CCNCC3)C2c2cccc([N+](=O)[O-])c2)cc1 (centres undefined)	–	–	–	–	–	·	·
Cc1ccc(C(C)C)c(OCc2ccc(C(=O)N/N=C/c3ccc(O)c(O)c3)cc2)c1	–	–	–	–	28	41	11
O=C(Nc1ccc(F)cc1)c1nc(S(=O)(=O)Cc2ccccc2)ncc1Cl	–	–	–	–	66	64	94
Cc1nnc(NC(=O)c2cc(S(=O)(=O)N(C)C)ccc2N2CCCC2)s1	–	–	·	–	25	–	–
CCOc1ccc(N(C)S(=O)(=O)c2ccc(C)c(C(=O)N3CCN(Cc4ccc5c(c4)OCO5)CC3)c2)cc1	–	–	·	–	25	–	–
O=C(CCSc1ccc(Cl)cc1)N1CCN(c2ccc(O)cc2)CC1	–	–	–	–	38	28	–
NC(Cc1ccc(Cl)cc1)c1csc(Nc2nccc(C(F)(F)F)n2)n1 (centres undefined)	–	–	·	–	–	·	·
COCCCn1c(SCc2ccc(OC)cc2)nc2cc(OC)c(OC)cc2c1=N	–	–	–	–	119	–	–
C(=N\Nc1nncc2ccccc12)/c1cccnc1	·	·	·	·	–	·	·
COc1ccc2c(CC(=O)Nc3ncc(C)s3)coc2c1	–	–	–	–	29	35	–
N#Cc1c(-c2ccccc2)nc(SCC(=O)Nc2ccccc2)[nH]c1=O	–	–	–	–	28	39	–
NC(Cc1ccc(F)cc1)c1csc(Nc2ncccn2)n1 (centres undefined)	–	–	·	–	59	55	23
CC1C(=O)C(C)C(c2cc(Cl)ccc2O)NC1c1cc(Cl)ccc1O (centres undefined)	–	–	–	–	–	·	·
COc1cc(OC)cc(-c2noc([C@H]3C[C@H](O)[C@@H](CO)O3)n2)c1	–	–	·	–	–	·	·
C/C(=N\NC(=O)c1nn(C)c(C)c1Br)c1ccc(NC(=O)c2ccccc2F)cc1	–	–	–	–	–	·	·
Cc1cccc(NS(=O)(=O)c2ccc3oc(=O)ccc3c2)c1C	–	–	–	–	37	–	–
Cc1cccc(C)c1NS(=O)(=O)c1ccc(-c2cnc(C3CC3)o2)cc1	–	–	–	–	25	–	29
CCCCc1cc(=O)oc2c(C)c(OCC(=O)N3C[C@H]4C[C@@H](C3)c3cccc(=O)n3C4)ccc12	–	–	–	–	–	·	·
Cc1ccc(NC(=O)CSc2ncnc3ccccc23)cc1S(=O)(=O)N1CCCCCC1	–	–	–	–	67	77	–
CC1CC(C)C(=O)C(C(CC2CC(=O)NC(=O)C2)OC(=O)CC(=O)c2ccccc2)C1 (centres undefined)	–	–	·	–	85	95	31
Cc1ccc(C(C)C)c(OCc2ccc(C(=O)N/N=C/c3cccc(O)c3O)cc2)c1	–	–	–	–	43	29	19
COc1ccc(CN(C)C(=O)C2CCN(S(=O)(=O)c3cccs3)CC2)cc1F	–	–	·	–	–	·	·
CC(Sc1ccc2ccccc2n1)C(=O)O (centres undefined)	–	–	–	–	115	123	–
SMILES	FBA Mtb inh	BH1578 lux ind	SARS 3CLpro inh	GDH-TPI inh	PrPC surface inh	PrPC confirm	LD9 cytotox
NC(c1csc(Nc2ncccn2)n1)c1ccccc1Cl (centres undefined)	–	–	·	–	33	–	–
Cn1ccc2c(-c3ccc(C(N)=O)cc3)cc3c(c21)C1CCC3O1 (centres undefined)	–	·	·	·	–	·	·
CC1(C(=O)Nc2cccc(C#N)c2)CCN1C(=O)C/C=C/c1ccccc1 (centres undefined)	–	–	·	–	–	·	·
COc1cccc2sc(Nc3nnc(-c4ccccc4Cl)o3)nc12	–	–	–	–	–	·	·
Cc1nn(Cc2ccc(Cl)cc2)c(C)c1NC(=O)c1cc(-c2ccco2)on1	–	–	–	–	32	31	–
Brc1ccc2nc(-c3ccc(CN4CCC5(CC4)CNc4ccccc45)cc3)c(-c3ccccc3)nc2c1	·	·	·	·	26	53	–
CC1C(=O)N2CCCc3cc(S(=O)(=O)NCc4ccccc4Cl)cc1c32 (centres undefined)	–	–	–	–	–	·	·
Cc1ccc(Cc2c(-c3ccc(C#N)cc3)nc3ccc(Br)cn23)cc1	–	–	·	–	42	47	–
Cc1ccccc1CS(=O)(=O)c1ncc(Cl)c(C(=O)Nc2ccc(F)cc2)n1	–	–	–	–	–	·	·
COc1cccc(NC(=O)N(C)C[C@@H]2OCc3cnnn3CCCC(=O)N([C@H](C)CO)C[C@@H]2C)c1	–	–	·	–	–	·	·
NS(=O)(=O)c1ccc(NC(=S)NC(=O)c2ccc3c(c2)OCO3)cc1	–	–	–	–	–	·	·
C[C@@H]1CN([C@@H](C)CO)C(=O)CCCn2nncc2CO[C@@H]1CN(C)C(=O)Nc1ccnc(N2CCOCC2)c1	–	–	·	–	–	·	·
CC(C)Cc1cc(C(=O)Nc2ccc3c(c2)OCO3)no1	–	–	–	–	31	29	–
Cc1cc(NC(=O)CSc2nc(-c3ccccc3)c(C#N)c(=O)[nH]2)no1	–	–	–	–	41	56	–
Cc1ccc(S(=O)(=O)NC(=O)c2ccc(-c3ccc(-c4ccccc4)cc3)o2)c(C)c1	·	·	–	·	·	·	·
NC(N)=NS(=O)(=O)c1ccc(NC(=S)NC(=O)c2ccc3c(c2)OCO3)cc1	–	–	–	–	47	56	–
Cc1ccc(S(=O)(=O)N2CCCCC2)cc1NC(=O)Cn1cnnn1	–	–	–	–	–	·	·
COc1ccc(CCNc2oc(COc3ccccc3Cl)nc2C#N)cc1OC	–	–	–	–	–	·	·
CCOC(=O)NC(=O)CSc1cc(C)c2cc(C)cc(C)c2n1	–	–	–	–	42	58	–
O=C(CSc1ncnc2ccccc12)Nc1cc(S(=O)(=O)N2CCCCC2)ccc1Cl	–	–	–	–	–	·	·
O=C(CSc1ncnc2ccccc12)Nc1cccc(S(=O)(=O)N2CCCC2)c1	–	–	–	–	70	73	–
O=C(CCS(=O)(=O)c1ccccc1)Nc1ccc(F)cc1Cl	·	·	·	·	–	·	·
Cc1ccc(Cl)cc1NC(=O)COC(=O)CSc1ccccc1	–	–	·	–	–	·	·
Cc1ccc(S(=O)(=O)N2CCCCC2)cc1NC(=O)Cn1ncc(Cl)c(Cl)c1=O	–	–	·	–	31	–	94
Cc1cc(C)nc(NS(=O)(=O)c2ccc(NC(=O)CSc3nc(-c4ccccc4)c(C#N)c(=O)[nH]3)cc2)n1	–	–	–	–	50	72	–
CCOc1ccc(N=C(C)C2=C(O)c3ccccc3C2=O)cc1	–	–	–	–	–	·	·
O=C1C(Cc2ccccc2)Nc2ncnc(N3CCN(c4ccccc4)CC3)c2N1Cc1ccc(Cl)cc1 (centres undefined)	–	–	·	–	–	·	·

Screens: PubChem, several laboratories
